High-throughput results deposited in PubChem by National Center for Advancing Translational Sciences (NCATS).
Giardia killer: Giardia lamblia killing; 0.15% of 340,000 active; activity change, % at 7.66 µM, hits read low; Giardia lamblia trophozoite viability; in the data active = activity change below about -80%; inconclusive = between about -30% and that limit;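 note: parasites exposed to compound for two days anaerobically before the ATP read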
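ATP-content bioluminescence gauges trophozoite survival. Cells (100/well) receive compound and incubate anaerobically for 48 hrs at 37 deg C; detection reagent follows for 15-30 min at room temperature.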
D3 ag: D3 dopamine receptor (human) agonism; P35462; D3R DiscoveRx beta-arrestin cells, luminescence, 90 min; max activation, %; 0.58% of 410,000 active; AID 652048; in the data active = max activation above about 30%
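Agonist-mode cell screen: cells plated at 1500/well and incubated overnight at 37 °C, then exposed to library compounds for 90 min at 37 °C. Detection reagent was added for 30–60 min at room temperature, and luminescence was read.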
DRD3 antagonist: D3 dopamine receptor (human) antagonism | max response, negative = inhibition, % | AID 652054 | 2.5% of 360,000 active | D3R cells, DiscoveRx beta-arrestin luminescence, antagonist mode; active compounds read low; in the data active = max response below about -50%; inconclusive = no clear call, values can overlap the other calls
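Cells plated overnight at 1500 cells/well, then exposed to library compounds with dopamine controls for 90 minutes at 37 degrees C. DiscoveRx reagent added for 30–60 minutes at room temperature; luminescence read, quantitative HTS format.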
B2AR arrestin: beta2AR (human) beta-arrestin recruitment activity. P07550. beta-arrestin recruitment to beta2AR, cell-based reporter. Potency, µM (top dose mostly 46.1 µM), usual class: activators. 0.02% of 330,000 active. AID 492947; active = well fitted activation curve with a large enough effect; inconclusive = small, poorly fitted or top-dose-only effect; note: nearly all actives have a fitted effect of over 65% in size
Target sequence (P07550 whole entry, looked up): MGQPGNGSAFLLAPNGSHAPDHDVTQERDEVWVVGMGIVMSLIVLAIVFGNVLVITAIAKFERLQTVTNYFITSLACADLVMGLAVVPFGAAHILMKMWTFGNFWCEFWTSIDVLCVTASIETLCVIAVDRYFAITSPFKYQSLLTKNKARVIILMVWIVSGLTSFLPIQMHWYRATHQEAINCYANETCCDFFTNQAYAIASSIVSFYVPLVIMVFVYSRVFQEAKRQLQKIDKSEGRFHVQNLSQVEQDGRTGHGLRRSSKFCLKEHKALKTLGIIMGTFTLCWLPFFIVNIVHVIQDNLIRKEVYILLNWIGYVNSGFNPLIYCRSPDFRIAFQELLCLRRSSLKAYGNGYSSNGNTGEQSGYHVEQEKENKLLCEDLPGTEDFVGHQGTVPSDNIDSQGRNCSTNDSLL
Large screens that a line does not name were inactive. An excerpt weighted towards active compounds, which were near 2.8% of everything screened.

CCOc1ccccc1NC(=O)CSc1nc2c(c(=O)[nH]1)CCC2	none (no result: Giardia killer, DRD3 antagonist, B2AR arrestin)
Cc1cc[n+](CC(=O)N2CCCc3ccccc32)cc1	DRD3 antagonist -66
CC(C)c1ccc(NC(=S)NC2CCN(Cc3ccccc3)CC2)cc1	DRD3 antagonist inconclusive
COc1ccc(C(=O)O)cc1S(N)(=O)=O	DRD3 antagonist -60
COc1ccc(C(=O)/C=C/C(=O)N(CC(=O)NC2CCCCC2)Cc2ccccc2)c(O)c1	DRD3 antagonist -115
O=C(O)CN(CC(=O)O)CC1=CC2C(=CC1=O)Oc1cc(O)c(CN(CC(=O)O)CC(=O)O)cc1C21OC(=O)c2ccccc21 (stereo not drawn)	none (no result: Giardia killer, DRD3 antagonist, B2AR arrestin)
C=CC1=C2C=C(C3CC3)N(CCCN(CC)CC)C=C2C(=O)C(C)(OC(=O)c2ccco2)C1=O (stereo not drawn)	Giardia killer inconclusive, D3 ag 46 (no result: B2AR arrestin)
O=C(COC(=O)c1ccc(C(F)(F)F)cc1)NC(=O)C1CCCCC1	none (no result: D3 ag, DRD3 antagonist, B2AR arrestin)
CCCNC(=O)c1c(O)c2c([nH]c1=O)CCCC2	none
Cc1nc2ccccc2n1CCc1nc2c3ccccc3nc(SCc3ccc(F)cc3)n2n1	none (no result: Giardia killer, DRD3 antagonist, B2AR arrestin)
C=CCn1c(=S)[nH]c2cc(C(=O)NCCc3ccc(S(N)(=O)=O)cc3)ccc2c1=O	none
CCS(=O)(=O)N1CC(=O)N(c2cc(C)ccc2C)C(C)(C(=O)NC2CCCCC2)C1 (stereo not drawn)	none (no result: Giardia killer, DRD3 antagonist, B2AR arrestin)
COc1cc(CN2CCN(C(c3ccccc3)c3ccccc3)CC2)cc(OC)c1OC	DRD3 antagonist -85
COc1ccc(C)cc1NC(=O)Cn1cc(S(=O)(=O)Cc2ccccc2Cl)c2ccccc21	none (no result: Giardia killer, DRD3 antagonist, B2AR arrestin)
COC(=O)c1c(-c2cccs2)csc1NC(=O)COc1c(C)ccc(C)c1C	none (no result: Giardia killer, DRD3 antagonist, B2AR arrestin)
COc1ccc(NC(=O)c2c(C)oc3ccc(O)c(CN4CCCCCC4)c23)cc1Cl	none (no result: Giardia killer, DRD3 antagonist, B2AR arrestin)
O=C(NCc1ccccc1)c1ccc2c(=O)n(CCCN3CCCC3=O)c(=S)[nH]c2c1	DRD3 antagonist -52
CC(C)C[C@H]1CNC(=S)N1C[C@H]1CCCN1C[C@H](Cc1ccc(O)cc1)N1C[C@H](CC(C)C)N(CC2CCCCCC2)C1=S	DRD3 antagonist -65 (no result: Giardia killer, B2AR arrestin)
NC1(C(=O)O)CC1	DRD3 antagonist -75 (no result: B2AR arrestin)
Cc1nc([N+](=O)[O-])cn1-c1nc2ccccn2c1[N+](=O)[O-]	Giardia killer -88
Cc1ccc(C)c(Cn2c(=O)n(CCCC(=O)NCCc3ccc(Cl)cc3)c(=O)c3ccccc32)c1	none (no result: Giardia killer, DRD3 antagonist, B2AR arrestin)
COC(=O)c1ccc(Cl)cc1NC(=O)Nc1nnc(N(C)Cc2ccccc2)s1	none (no result: Giardia killer, DRD3 antagonist, B2AR arrestin)
CCCN1C2CCCC1CC(NC(=S)Nc1ccc(OC)cc1)C2 (stereo not drawn)	none
C/C=C1\COC(C(=O)NCCN2CCOCC2)(C(F)(F)F)C=C1C=C(C)C (stereo not drawn)	none (no result: D3 ag, DRD3 antagonist, B2AR arrestin)
CCc1[nH]nc2c1C1(CCN(C(=O)c3ccccc3)CC1)C(C#N)=C(N)O2	none
Cc1noc(C)c1COc1ccc(C(=O)Nc2ccccc2)cc1	DRD3 antagonist -55
Cn1c(NCC(O)c2ccccc2)nc2c1c(=O)n(Cc1ccc(Cl)cc1)c(=O)n2C (stereo not drawn)	none
c1ccc2c(c1)OCC(CNCC1COc3ccccc3O1)O2 (stereo not drawn)	DRD3 antagonist -81
O=C1Nc2ccc([N+](=O)[O-])cc2OC1CCN1CCN(c2ccccc2)CC1 (stereo not drawn)	DRD3 antagonist -50.8
CCN(CC)CCCNC(=O)C1c2ccccc2C(=O)N(C)C1c1ccc(OC)cc1 (stereo not drawn)	DRD3 antagonist -52
CC1(C)OC(=O)C2(Cc3ccc(Cl)cc3N3CCCC32)C(=O)O1 (stereo not drawn)	none (no result: D3 ag, DRD3 antagonist, B2AR arrestin)
CCOC(=O)N1CCN(Cc2cc(Cl)c3cccnc3c2O)CC1	DRD3 antagonist -55
O=C(NNc1ncc(C(F)(F)F)cc1Cl)c1c(Cl)cccc1Cl	DRD3 antagonist -70.2
CCc1ccccc1N1C(=O)N(Cc2cc(=O)n3ccccc3n2)c2ccccc2S1(=O)=O	none (no result: Giardia killer, DRD3 antagonist, B2AR arrestin)
CCc1ccc(C2C(C(C)=O)=C(C(=O)OC)Nc3nnnn32)cc1 (stereo not drawn)	DRD3 antagonist -56.8
O=C1C(CO)C(CO)C(CO)C1CO (stereo not drawn)	D3 ag 38.7 (no result: B2AR arrestin)
CCCN(CCC)CCNC(=O)CCC(=O)Nc1ccc2nc(N3CCOCC3)cc(C)c2c1	DRD3 antagonist -66
COc1cccc(C(=O)O[C@H]2[C@H](Cc3ccccc3)NS(=O)(=O)[C@H]3C[C@@H]4C=C[C@]23O4)c1	DRD3 antagonist -52
N=c1nc(-c2ccccc2)n(-c2ccccc2)s1	none (no result: D3 ag, DRD3 antagonist, B2AR arrestin)
O=S(=O)(NCCc1csc2nc(-c3ccc(Cl)cc3)nn12)c1ccc2c(c1)OCCO2	none (no result: Giardia killer, DRD3 antagonist, B2AR arrestin)
CS(=O)(=O)Nc1cccc(C(=O)OCCCOc2ccc(F)cc2)c1	D3 ag 74
COc1ccc(-c2ccc3c(c2)[C@@H]2C[C@H]4[C@@H](C(=O)N2CC3)[C@H](C)ON4C)cc1	none (no result: B2AR arrestin)
COc1cccc(CN2CCC(N(CCc3ccccc3)Cc3ccccc3)CC2)c1OC	DRD3 antagonist -85
O=[N+]([O-])c1cc(/C=N/Nc2nc3ccccc3[nH]2)c(O)cc1O	DRD3 antagonist -65
O=C(NCCSc1ncc(-c2ccc(F)cc2)[nH]1)c1ccco1	none
CCOc1cc(C(=O)N/N=C/c2ccoc2)cc(OCC)c1OCC	DRD3 antagonist -70
COCCn1c(=S)[nH]c2cc(C(=O)NCc3ccccc3)ccc2c1=O	DRD3 antagonist -66 (no result: Giardia killer, B2AR arrestin)
COc1cccc(N2CCN(C(=O)CC(NC(=O)c3ccccc3)c3ccccc3)CC2)c1 (stereo not drawn)	DRD3 antagonist -54
CN1CCN(C(=S)c2ccc(Cl)cc2)CC1	DRD3 antagonist -87
CCCCc1cc2c(=O)c(C(=O)OC)c[nH]c2cc1OCc1ccccc1	none (no result: Giardia killer, DRD3 antagonist, B2AR arrestin)
COc1ccccc1N1CCN(C2CCN(C3CCC(c4ccccc4)CC3)CC2)CC1 (stereo not drawn)	none (no result: Giardia killer, D3 ag, DRD3 antagonist)
COc1ccccc1C(NC(=O)C1CCN(CCOc2ccccc2)CC1)c1ccccn1 (stereo not drawn)	DRD3 antagonist -55 (no result: Giardia killer, B2AR arrestin)
Oc1c(C(c2ccc(F)cc2)N2CCCC2)sc2nc(-c3ccco3)nn12 (stereo not drawn)	none (no result: Giardia killer, DRD3 antagonist, B2AR arrestin)
CC(=O)c1ccc(NC(=O)c2cc(-c3ccc(C)s3)nc3ccccc23)cc1	none (no result: Giardia killer, DRD3 antagonist, B2AR arrestin)
Cc1cc([N+](=O)[O-])ccc1NC(=S)NC(=O)Cc1ccccc1	DRD3 antagonist -61
O=C(c1ccc(F)cc1)C1CCN(Cc2cn[nH]c2-c2ccc(F)cc2)CC1	DRD3 antagonist inconclusive
Cc1ccc(S(=O)(=O)/N=C2\C=C(Nc3cccc(C(=O)O)c3)C(=O)c3ccccc32)cc1	DRD3 antagonist inconclusive
Cc1onc(-c2ccccc2)c1C(=O)NC(=S)Nc1sc2c(c1C#N)CCC(C)C2 (stereo not drawn)	D3 ag 35
O=C(NCc1ccco1)c1ccc2c(c1)N(Cc1cccc(Cl)c1)C(=O)c1ccccc1S2=O (stereo not drawn)	D3 ag 59 (no result: Giardia killer, DRD3 antagonist, B2AR arrestin)
